# Screening results: PubChem, National Center for Advancing Translational Sciences (NCATS)
# ELG1 genotox: induces genotoxicity in HEK293T cells with luciferase-tagged ELG1. 330,000 compounds, 1.3% hits. HEK293T ELG1-luciferase reporter, luminescence, 16 h. Potency, µM (doses to about 46 µM), for inactives: at the highest dose activity change, positive = activation, hits mostly activators; also: % of control where 0% means no effect; nearly all actives have a fitted effect of over 60% in size
#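 Genotoxic stress is detected as increased luminescence from luciferase-tagged ELG1 in HEK293T cells, measured with ONE-Glo after a 16 hr treatment at 37 °C.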
# NPC1 promoter act: activates the NPC1 promoter; Huh7 NPC1 promoter luciferase reporter, 24 h; Potency, µM (highest dose often 9.22 µM), for inactives: at the top dose activation, most hits filed as activators; 320,000 compounds, 2.4% hits; also: % of control where 0% means no effect; nearly all actives have a fitted effect of over 60% in size
#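 Quantitative HTS used a cell-based reporter: Huh7 cells stably bearing the NPC1 promoter upstream of luciferase were treated with compounds for 24 h, and promoter activation was read as luminescence.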
# FLuc counter: firefly luciferase modulation, counter-screen for miR-21 project | purified FLuc, Km substrates, luminescence inhibition | 360,000 compounds, 6.9% hits | Potency, µM (series often up to 57.5 µM), for inactives: at the highest dose activity change, negative = inhibition, most hits filed as inhibitors | P08659;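 also: plate controls were vehicle for no effect and reference inhibitor for full effect; nearly all actives have a fitted effect of over 55% in size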
# Target sequence (P08659 whole entry, looked up): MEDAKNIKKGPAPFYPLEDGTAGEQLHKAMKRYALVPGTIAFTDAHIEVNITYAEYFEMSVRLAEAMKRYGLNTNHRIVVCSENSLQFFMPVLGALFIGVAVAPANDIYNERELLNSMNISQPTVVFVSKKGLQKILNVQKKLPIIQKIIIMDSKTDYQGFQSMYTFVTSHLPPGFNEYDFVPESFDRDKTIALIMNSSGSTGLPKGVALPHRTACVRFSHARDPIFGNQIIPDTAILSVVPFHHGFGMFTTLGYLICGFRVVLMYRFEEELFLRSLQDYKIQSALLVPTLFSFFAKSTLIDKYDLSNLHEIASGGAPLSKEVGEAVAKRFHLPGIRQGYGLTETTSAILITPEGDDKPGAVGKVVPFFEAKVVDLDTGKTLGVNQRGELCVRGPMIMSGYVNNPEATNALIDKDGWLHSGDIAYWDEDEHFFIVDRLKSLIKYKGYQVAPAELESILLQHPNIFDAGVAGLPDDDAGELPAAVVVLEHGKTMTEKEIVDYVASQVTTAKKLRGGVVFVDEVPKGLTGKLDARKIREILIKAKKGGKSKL
#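 Biochemical qHTS of compounds, final roughly 60 µM downward over six points, against 10 nM purified firefly luciferase using Km concentrations of substrates (10 uM D-luciferin, 10 uM ATP) in Tris acetate pH 7.5 buffer; luminescence output.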
# Rab9 prom act: activators of Rab9 promoter; Huh7 Rab9 promoter-luciferase reporter, luminescence, 24 h; 320,000 compounds, 2.8% hits; Potency, µM (series often up to 9.22 µM), inactives show top-dose activation, negative = inhibition, most hits filed as activators; AID 485297; also: % of control where 0% means no effect; nearly all actives have a fitted effect of over 60% in size
#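 Quantitative HTS format; Huh7 Rab9-luciferase reporter cells (1500/well) receive compound 2 h post-plating, incubate 24 h at 37 °C, then get luciferase reagent for 10 min before luminescence reading.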
# KinaseGlo FLuc: Kinase-Glo luciferase inhibition (counter-screen). Q27757. Kinase-Glo luciferase, ATP luminescence, 8 min. Potency, µM (titrated, usually from 38.3 µM), for inactives: at the top dose activity change, negative = inhibition, most hits filed as inhibitors. 200,000 compounds, 0.28% hits; also: % is scaled to controls: 0 for no effect and ±100 for the full control effect; nearly all actives have a fitted effect of over 60% in size
#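 Substrate mix (final 50 mM imidazole pH 7.2, 50 mM KCl, 7 mM MgCl2, 10 uM ATP, 0.01% Tween 20, 0.05% BSA) plus pin-tool compound, then Kinase-Glo detection mix; 8 min ambient, luminescence read.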
# SMN2 splice up: SMN2 splice variant enhancement; 210,000 compounds, 2.8% hits; AID 1458; HEK293 SMN2-luciferase splicing reporter, luminescence, 30-36 h; Potency, µM (doses to about 46.1 µM), without a hit: at the highest dose activity change, positive = activation, most hits filed as activators; also: % of control where 0% means no effect; nearly all actives have a fitted effect of over 55% in size
#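 qHTS luciferase splicing reporter: luminescence rises when SMN2 exon 7 is included in transfected HEK293 cells. Compound exposure lasted 30-36 h at 37C, with 4.5 mM final sodium butyrate as control, followed by a ONE-Glo read.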
# * marks the source's active call; other numbers are inactive results; u = inconclusive; x = no result shown; [ ] = remark or other dose. Hits are enriched below; roughly 7.4% of the tested compounds scored in any of these assays. Calls follow the shape of the dose curve; as a rule, active = well fitted curve in the direction sought with a large enough effect; inconclusive = small, poorly fitted or top-dose-only effect, or another doubt; inactive = no such curve, though single readings can be large; an effect the other way counts as inactive or inconclusive. Potency is read from the fitted curve at half-maximal effect.
SMILES,ELG1 genotox,NPC1 promoter act,FLuc counter,Rab9 prom act,KinaseGlo FLuc,SMN2 splice up
CC(=O)O/N=C(\N)c1ccc(-c2csnn2)cc1,u,16.7%,u,25.9%,x,x
CCCOc1cccc(C(=O)N2CCCCC2CCN2CCCCC2)c1 (stereo unspecified),x,x,1.0%,x,x,-8.3%
O=[N+]([O-])c1ccc2c(c1)S(=O)(=O)C=C2,x,-33.5%[46.1 µM],x,-42.6%[46.1 µM],x,x
COc1cccc2cc(C(=O)NCc3ccccc3)c(=N)oc12,13.8%,-3.6%,10.7µM*,2.6%,x,x
COc1ccccc1C(=O)NNC(=O)c1ccccc1,8.2µM*,2.51µM*,9.53µM*,u,x,x
Clc1ccccc1-c1nnc(-c2ccccc2Cl)o1,u,3.98µM*,8.49µM*,2.51µM*,-7.3%,12.6µM*
COc1ccc(NC(=O)c2cc(-c3ccccc3OC)on2)cc1,u,-3.2%,9.53µM*,0.2%,0.0%,u
Cc1c(/C=C/C(=O)c2ccccc2)cnn1C,u,u,4.78µM*,u,u,u
N#CC1=C(N)NC(SCc2ccccc2)=C(C#N)C12CCCCC2,-6.4%,-1.9%,-2.5%,6.9%,4.5%,-22.6%
O=C1ON=C(c2cccc([N+](=O)[O-])c2)/C1=C/c1ccc(O)cc1,u,-1.8%,16.9µM*,-8.3%,-0.2%,-10.1%
O=C(Nc1ccc2nc(C3CC3)n(Cc3ccccc3)c(=O)c2c1)C1CC1,u,2.82µM*,-9.2%,2.51µM*,x,x
O=C(Nc1ccc(Cl)c(C(F)(F)F)c1)c1ccncc1,0.8%,-3.0%,-6.4%,1.5%,-1.5%,x
CC(=O)c1cccc(NC(=O)C2CCCN(c3nnc(-n4cccc4)s3)C2)c1 (stereo unspecified),x,x,-18.7%,x,x,x
COc1ccccc1NC(=O)c1c[nH]c2ccccc12,u,u,21.3µM*,26.5%,x,x
Cc1cc(C(=O)COC(=O)C2=COCCO2)c(C)n1-c1ccccc1,0.259µM*,x,x,x,x,x
CCN1CCN(CC(=O)Nc2sc3c(c2C#N)CCC(C)C3)CC1 (stereo unspecified),-0.5%,-1.5%,2.5%,1.1%,-5.8%,-6.5%
COc1cccc(/C=N/Nc2ccccc2C(=O)O)c1O,4.11µM*,0.562µM*,1.35µM*,0.398µM*,x,x
CC(C)c1ccc2c(c1)[C@H]1OCC[C@H]1[C@@H](c1cccs1)N2,0.8%,-14.0%,9.53µM*,-13.1%,-1.4%,-40.5%
COc1ccc(C)cc1NC(=O)Nc1nnc(N2CCCCC2)s1,x,x,1.0%,x,x,x
C=CCNC(=O)c1cc([N+](=O)[O-])cc2c(=O)[nH]c(Nc3ccc(Cl)c(Cl)c3)nc12,x,x,x,x,3.0%,9.0%
COc1ccc(N/C=C(/C(C)=O)c2ccccc2)cc1,u,-0.3%,0.3%,-8.9%,-0.6%,-15.6%
CC(C)CCNC(=O)C1CCN(C(=O)c2cc3sccc3n2Cc2ccc(Cl)cc2)CC1,x,x,4.5%,x,x,-27.8%
COC(=O)C/C=C1\c2ccc3c(c2[C@@H](OC)[C@@H]1C)OCO3,x,x,x,x,1.2%,-0.8%
COc1ccc(C(=O)c2cn(CC(=O)Nc3cc(C)ccc3C)c3nc(C)ccc3c2=O)cc1,x,x,-0.6%,x,x,x
COc1ccc(-c2ccc(NS(=O)(=O)c3ccccc3Cl)cc2)nn1,x,x,-16.5%,x,x,x
SMILES,ELG1 genotox,NPC1 promoter act,FLuc counter,Rab9 prom act,KinaseGlo FLuc,SMN2 splice up
Nc1cnn([C@@H]2O[C@H](CO)[C@@H](O)[C@H]2O)c(=O)n1,x,x,x,x,x,22.4µM*
O=C(Nc1cccc(-c2cn3ccccc3n2)c1)c1cc2ccccc2oc1=O,17.2%,u,1.51µM*,u,-1.5%,u
Cc1cccc(-n2nnc(C(=O)Nc3ccc(F)cc3)c2N)c1,13.2%,1.58µM*,6.01µM*,2.82µM*,-3.0%,10µM*
CCCC1(C)Nc2ccccc2-c2nc3ccccc3n21 (stereo unspecified),18.4%,23.3%,19µM*,u,-3.0%,-5.4%
O=C(Nc1ccc(Cl)c(Cl)c1)Nc1ccc(Br)cc1F,-2.4%,-0.7%,-16.4%,-0.2%,4.3%,-21.7%
CCOc1cc(CNC(=O)c2ccc(NC(=O)c3nsc4ccccc34)cc2)ccc1OC,x,x,3.01µM*,x,x,x
